MCF10A rerep: DNA re-replication induction in MCF 10a cells. MCF 10A DNA re-replication, Hoechst nuclear intensity, 48 h. Potency, µM (top dose mostly 46.1 µM), inactives show at the top dose activity, positive = re-replication, most hits filed as activators. actives 2.9% (n = 350,000); also: potency is read from the fitted curve at half-maximal effect; % of control where 0% means no effect; nearly all actives have a fitted effect of over 50% in size
Chronic BCR inh: inhibitors of chronic active B-cell receptor signaling. ABC-DLBCL IkBa-CBG/CBR reporter, luminescence ratio, 4 h. Potency, µM (doses to about 46.1 µM), inactives show at the highest dose activity change, negative = inhibition, most hits filed as inhibitors. actives 0.05% (n = 340,000). AID 493014; active = well fitted inhibition curve with a large enough effect in the signal ratio, with a control signal flat, not every such curve was filed as active; inconclusive = small, poorly fitted or top-dose-only effect, or effect the other way, or a change in a side signal; the % refers to the signal ratio;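 also: potency is read from the fitted curve at half-maximal effect; plate controls were basal doxycycline-induced cells for no effect and cells given 10 µM MG132 for full effect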
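TMD8 ABC-DLBCL cells carrying doxycycline-inducible green luciferase fused to IkappaBalpha plus unfused red luciferase were exposed to compounds (up to 46 uM) for 4 hrs at 37C. Activity came from the overlap-corrected green/red luminescence ratio.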
IL-1B inflam inh: inhibitors of inflammasome signaling (IL-1 beta secretion). THP-1 LPS/ATP IL-1B secretion, AlphaLISA, 16 h; active compounds read low. actives 4.7% (n = 360,000). activity change, % at 57.5 µM; in the data active = activity change below about -50%; inconclusive = mostly about -30% to -49%; also: % is scaled to controls: 0 for no effect and ±100 for the full control effect
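THP-1 cells pretreated 1 hr with compounds (up to 57.5 uM final), then stimulated with LPS (250 ng/mL final) plus ATP (1.25 mM final); secreted IL-1B measured by AlphaLISA after 16 hr, decreased signal indicating inhibition.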
TDP1 cell noCPT: qHTS for Inhibitors of human tyrosyl-DNA phosphodiesterase 1 (TDP1): qHTS in cells in absence of CPT; DT40 Tdp1-/- hTDP1 cells, no CPT, ATP luminescence, 48 h; Potency, µM (doses to about 46.2 µM), for the others: at the top dose activity change, negative = growth inhibition, most hits filed as inhibitors; actives 15% (n = 420,000); also: potency is read from the fitted curve at half-maximal effect; % is scaled to controls: 0 for no effect and ±100 for the full control effect; nearly all actives have a fitted effect of over 55% in size
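Readout: luminescence from CellTiter-Glo after 30 min in the dark at RT. Cells: DT40 Tdp1-/- with stable hTDP1, 400/well. Exposure: compounds alone, ≥48 hr, 37 °C.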
SW480 rereplic: induces DNA re-replication in SW480 colon adenocarcinoma cells; SW480 DNA re-replication, Hoechst DNA content imaging, 48 h; Potency, µM (doses to about 46.1 µM), for the others: top-dose re-replication activation, most hits filed as activators; actives 1.8% (n = 340,000); AID 624297; also: potency is read from the fitted curve at half-maximal effect; % of control where 0% means no effect; nearly all actives have a fitted effect of over 55% in size
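Image-based read-out: total Hoechst fluorescence of nuclei (405 nm excitation, 500-530 nm emission), with hits raising the fraction of high-intensity nuclei. SW480 colon cells incubated 48 hr with compounds at 37 C.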
TDP1 cell CPT: growth inhibition of DT40 Tdp1-/-;hTDP1 cells with camptothecin (screen for TDP1 inhibitors) | AID 686979 | Potency, µM (titrated, usually from 46.2 µM), for the others: at the top dose activity change, negative = growth inhibition, usual class: inhibitors | chicken DT40 Tdp1-/-;hTDP1 cells + 20 nM CPT, ATP luminescence, 48 h | actives 12% (n = 420,000); also: potency is read from the fitted curve at half-maximal effect; % is scaled to controls: 0 for no effect and ±100 for the full control effect; nearly all actives have a fitted effect of over 55% in size
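Cell growth measured by CellTiter-Glo luminescence after a minimum 48 h, 37 C compound exposure with 20 nM CPT in Tdp1-knockout DT40 cells stably expressing hTDP1, seeded 400/well; qHTS titration format.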
* marks the source's active call; other numbers are inactive results; ? = inconclusive; . = not tested or not shown; [ ] = dose if it differs, or a comment. Sampled rows, rich in hits. Any-hit rate of the full collection: about 19%. Unless noted, calls follow the shape of the dose curve; as a rule, active = well fitted curve in the direction sought with a large enough effect; inconclusive = small, poorly fitted or top-dose-only effect, or another doubt; inactive = no such curve, though single readings can be large; an effect the other way counts as inactive or inconclusive.

SMILES | MCF10A rerep | Chronic BCR inh | IL-1B inflam inh | TDP1 cell noCPT | SW480 rereplic | TDP1 cell CPT
Cc1cc2nc(-c3cccc(NC(=O)CSc4ccc(Cl)cc4)c3)oc2cc1C | . | . | . | ? | . | 16µM*
CCCC(=O)N1CCN(c2ccc(NC(=O)c3sc4ccccc4c3Cl)cc2)CC1 | ? | -4% | -17 | ? | -12% | -15%
CCOP1(=O)OCC2OC(n3cnc4c(N)ncnc43)C(O)C2O1 (centres undefined) | 15µM* | -1% | . | -4% | -17% | 16%
Nc1ncnc2c1ncn2C1OCC(O)C1O (centres undefined) | . | . | 0 | 13µM* | . | 18µM*
Cc1cccc2cc(C#N)c(N3CCN(C)CC3)nc12 | 11% | 3% | -28 | 26µM* | -10% | ?
C/C(=C\c1ccco1)C1C(C#N)=C(N)Oc2n[nH]c(-c3ccc(C)cc3)c21 (centres undefined) | -1% | 0% | -5 | ? | -1% | 16µM*
Cc1ccccc1C(=O)Nc1ccc(S(=O)(=O)NCC2CCCO2)cc1 (centres undefined) | . | . | 6 | 13µM* | . | 10µM*
NC(=O)c1nsc(C(=O)N(c2ccc3c(c2)OCCO3)C(C(=O)NCC2CCCO2)c2ccc(F)cc2)c1N (centres undefined) | 17% | 0% | -23 | 18µM* | 3% | 15µM*
O=C(NCCc1ccccc1F)C1CC(=O)N(c2ccc3c(c2)OCCO3)C1 (centres undefined) | . | . | 5 | -3% | . | -6%
CC(=O)Nc1ccc(SCC(=O)c2c(N)n(Cc3ccccc3)c(=O)n(C)c2=O)cc1 | 17% | -2% | 36 | 8.2µM* | -11% | ?
CCc1ccc(-c2cc(C)no2)cc1S(=O)(=O)N1CCN(c2cccc(C)c2C)CC1 | ? | 3% | 36 | ? | -29% | 23µM*
Cn1nc(C(C)(C)C)cc1C(=O)N1CCCC(c2cc(C(=O)Nc3ccccc3Cl)no2)C1 (centres undefined) | . | . | -20 | 23µM* | . | ?
COc1ccccc1N1CCN(C(=O)[C@@H]2CCCN2C2=NS(=O)(=O)c3ccccc32)CC1 | . | . | 9 | -1% | . | -19%
COc1cccc(S(=O)(=O)Nc2ccc(C(O)(C(F)(F)F)C(F)(F)F)cc2)c1 | . | . | -3 | 16µM* | . | 16µM*
CCOC(=O)c1c(C)[nH]c(C(=O)COC(=O)c2cc(C)oc2C)c1C | ? | ? | ? | -19% | -3% | ?
CCN(CC(=O)Nc1ccc(NC(C)=O)cc1)C(=O)c1cc2c(s1)CCCCC2 | -5% | 3% | 3 | 9% | -25% | 7%
Cc1nn(-c2ccccc2)c2c1C(c1ccc(Br)s1)C(C#N)=C(N)O2 (centres undefined) | ? | 15% | 10 | 12µM* | -2% | ?
O=C(CCc1nc2ccccc2c(=O)[nH]1)NCc1cccc(Cl)c1 | ? | ? | 44 | 23µM* | -1%[9.22 µM] | 21µM*
O=C(N/N=C/c1ccccn1)c1c[nH]c2ccccc12 | 2% | ? | -18 | -20% | -5% | -6%
COc1ccc(C(=O)Nc2nnc(SCC(=O)NCc3ccco3)s2)c(OC)c1 | -17% | ? | -30 | ? | -8% | ?
O=C(Nc1cccc(S(=O)(=O)N2CCCC2)c1)c1ccncc1 | 2% | 0% | 67 | -29% | ? | ?
COc1ccc(OCC(O)Cn2c(=N)n(Cc3ccccc3)c3ccccc32)cc1 (centres undefined) | ? | ? | -97* | 6.5µM* | ? | ?
Cc1ccc(NC(=O)CSc2nc3n[nH]c(C)c3c(=N)n2-c2cccc(C)c2)cc1 | . | 0% | . | 3.3µM* | . | 5.8µM*
